Measurements published in PubChem BioAssay (NCI).
This is part of a sample that, as a whole, favours compounds with a hit. Of some 83,000 tested, about 20% had one in any assay.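 Results are percent growth after 48 hours of single-concentration exposure. 100 means growth as in untreated cells, lower positive values show inhibition; negative values down to -100 show cell death.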 Values without a mark were called inactive. The source made the active and inactive calls. How the source made its calls: active means growth percent below 10; inactive means the rest.

Assays:
Assay in all cases: NCI-60 one-dose screen, 48 h (100 = growth as untreated, 0 = no growth, -100 = all killed)
Conditions in all cases: 10 µM unless noted
[1] = system: NCI-H23 lung
[2] = system: NCI-H226 lung
[3] = system: NCI-H322M lung
[4] = system: HOP-62 NSCLC
[5] = system: NCI-H460 lung
[6] = system: HOP-92 NSCLC
[7] = system: NCI-H522 lung
[8] = system: A549/ATCC NSCLC
[9] = system: 786-0 renal
[10] = system: COLO 205 colon
[11] = system: DU-145 prostate
[12] = system: K-562 leukemia
[13] = system: MALME-3M melanoma
[14] = system: MDA-MB-231 breast
[15] = system: RXF 393 renal
[16] = system: SF-268 CNS
[17] = system: SF-295 CNS
[18] = system: SF-539 CNS
[19] = system: UACC-257 melanoma
[20] = system: M14 melanoma

SMILES	growth [1]	growth [2]	growth [3]	growth [4]	growth [5]	growth [6]	growth [7]	growth [8]	growth [9]	growth [10]	growth [11]	growth [12]	growth [13]	growth [14]	growth [15]	growth [16]	growth [17]	growth [18]	growth [19]	growth [20]
CNC(=O)c1ccccc1Nc1nc(Nc2ccc3c(c2OC)CCC[C@H](N2CCN(CCO)CC2)C3)ncc1Cl	16.3%	28.6%	5.21% (active)	-48.7% (active)	0.445% (active)	-30.7% (active)	-47.9% (active)	-31.7% (active)	-66.1% (active)	-64.7% (active)	18.7%	-43.9% (active)	-52.1% (active)	-19.4% (active)	-23.3% (active)	17.3%	-63.7% (active)	-41.7% (active)	-75.8% (active)	-69% (active)
CC(C)(C)OC(=O)N1CCC(O)[C@@H](O[Si](c2ccccc2)(c2ccccc2)C(C)(C)C)[C@H]1/C=C/c1ccccc1 (some centres not stated)	34.4%	47.9%	83.5%	67.4%	36.1%	36%	30.1%	41.9%	52.2%	49%	57.6%	38.7%	47.3%	49.5%	6.38% (active)	52.5%	36.7%	57.1%	40.8%	50%
C/C(=N\NC(=O)Cn1c(-c2ccc(S(C)(=O)=O)cc2)nc2ccccc21)c1ccc(Cl)cc1	86.9%	83.4%	94.8%	88.6%	97.3%	98.3%	75.5%	77.6%	102%	93.4%	112%	80.7%	102%	90.2%	92.2%	91.3%	90%	106%	88.8%	94%
CCOc1cc2ncc(C#N)c(Nc3ccc(OCc4ccccn4)c(Cl)c3)c2cc1NC(=O)/C=C/CN(C)C	39.9%	47.2%	0.942% (active)	38.6%	-62.2% (active)	39.3%	6.98% (active)	22.3%	-74.7% (active)	27.4%	4.49% (active)	-47.5% (active)	-72.3% (active)	-40% (active)	-77.4% (active)	-36.7% (active)	54.1%	22%	52.8%	-82.4% (active)
C[C@]12O[C@H](C[C@]1(O)CO)n1c3ccccc3c3c4c(c5c6ccccc6n2c5c31)CNC4=O	-58.3% (active)	-68.8% (active)	-32.1% (active)	-63% (active)	-61.3% (active)	-26.3% (active)	-56.2% (active)	-29.9% (active)	-87.5% (active)	-84.9% (active)	3.57% (active)	4.93% (active)	-85.3% (active)	-44.2% (active)	-90.2% (active)	-45.5% (active)	-83.8% (active)	-96.6% (active)	-77.2% (active)	-56.4% (active)
Cc1cc(-c2cc(OC(=O)c3ccccc3)ccc2Cl)cc2nnc(Nc3ccc(OCCN4CCCC4)cc3)nc12	78.9%	78.6%	102%	50.2%	81.6%	40.8%	49.2%	69.4%	98.9%	62.8%	83.2%	-21.5% (active)	79.2%	70.6%	59.3%	92.8%	92.7%	87.1%	52.1%	-8.09% (active)
CCCCCCCC(=O)SCC/C=C/[C@@H]1CC(=O)NCc2nc(co2)C2=N[C@@](C)(CS2)C(=O)N[C@@H](C(C)C)C(=O)O1	-2.47% (active)	-10.4% (active)	-18.5% (active)	-6.6% (active)	3.41% (active)	-15.5% (active)	-10.2% (active)	-2.81% (active)	10.2%	-41.3% (active)	7.24% (active)	6.6% (active)	5.59% (active)	-1.69% (active)	–	1.9% (active)	-62.5% (active)	9.22% (active)	–	-3.25% (active)
Cc1ccc2oc(=O)cc(-c3cc(-c4cc5ccccc5oc4=O)nc(N)c3C#N)c2c1	62.7%	93.3%	72.8%	35.9%	27%	40.1%	87.6%	54.8%	15.6%	80.2%	61.6%	81%	51.3%	55.5%	–	48.1%	63.4%	59.8%	–	85.7%
CSC1=C(N)C(=O)c2[nH]cc(CO)c2C1=N	-29.3% (active)	-65.3% (active)	-97.2% (active)	-72.1% (active)	-59.2% (active)	-71.7% (active)	-43.4% (active)	-57.4% (active)	-70.1% (active)	-77.6% (active)	-94.8% (active)	-24.1% (active)	-96.1% (active)	2.56% (active)	–	-69.4% (active)	-97.1% (active)	-96.2% (active)	–	-83.5% (active)
CCCCCCCC(=O)SCC/C=C/[C@@H]1CC(=O)NCc2cccc(n2)C2=N[C@@](C)(CS2)C(=O)N[C@@H](C(C)C)C(=O)O1	2.23% (active)	-9.02% (active)	-5.77% (active)	-22.2% (active)	5.88% (active)	-5.42% (active)	-12.7% (active)	0.749% (active)	10.8%	-61.8% (active)	12.3%	11.1%	22.7%	10.2%	–	11.1%	-62.4% (active)	20%	–	5.95% (active)
COc1c(C(NC(=O)c2ccccc2)c2sccc2C)cc(Cl)c2cccnc12 (configuration not stated)	100%	89.1%	99.8%	88.2%	106%	104%	72.4%	75.7%	98.9%	121%	108%	105%	108%	88.4%	–	100%	103%	106%	–	103%
ClCc1ccc(-c2ccc(Cn3cnc4nc(Cl)nc(Cl)c43)cc2)cc1	23.6%	29.1%	56.8%	8.06% (active)	14.3%	25.8%	-25.2% (active)	-6.5% (active)	-14% (active)	-14.1% (active)	-50% (active)	-14.4% (active)	-32.8% (active)	-21.4% (active)	–	1.27% (active)	-62.5% (active)	-45% (active)	–	13.1%
C[C@@H](C[C@H](CCO)c1cc(C(F)(F)F)cc(C(F)(F)F)c1)c1ccc2ccccc2c1	85.3%	91.1%	99.1%	85.6%	106%	96.5%	76.7%	87.7%	87.5%	97%	93.2%	33%	87.9%	93.6%	–	81.8%	77.8%	94.2%	–	79.7%
NN1C(=O)CSC1=S	97.5%	100%	98.9%	81.7%	105%	102%	73.3%	65.5%	99.2%	107%	108%	101%	109%	105%	–	95.9%	105%	105%	–	97.6%
O=C1CSC(c2c(F)cccc2Cl)N1NC(=O)C(O)(c1ccccc1)c1ccccc1 (configuration not stated)	98.7%	95.3%	102%	86.8%	113%	86.3%	88.4%	96.2%	97%	104%	108%	80.3%	82.1%	93%	–	112%	94.3%	100%	–	94.5%
